Rows were chosen to be rich in hits. Some 9.2% of all compounds tested hit in one or more screens of this group.
FLuc modulator: inhibits or activates purified firefly luciferase, miR-21 counter-screen | P08659 | purified FLuc, Km substrates, luminescence inhibition | Potency, µM (series often up to 57.5 µM), without a hit: top-dose activity change, negative = inhibition, hits mostly inhibitors | actives 6.9% (n = 360,000);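 note: plate controls were vehicle for no effect and reference inhibitor for full effect; nearly all actives have a fitted effect of over 55% in size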
Target sequence (P08659 whole entry, looked up): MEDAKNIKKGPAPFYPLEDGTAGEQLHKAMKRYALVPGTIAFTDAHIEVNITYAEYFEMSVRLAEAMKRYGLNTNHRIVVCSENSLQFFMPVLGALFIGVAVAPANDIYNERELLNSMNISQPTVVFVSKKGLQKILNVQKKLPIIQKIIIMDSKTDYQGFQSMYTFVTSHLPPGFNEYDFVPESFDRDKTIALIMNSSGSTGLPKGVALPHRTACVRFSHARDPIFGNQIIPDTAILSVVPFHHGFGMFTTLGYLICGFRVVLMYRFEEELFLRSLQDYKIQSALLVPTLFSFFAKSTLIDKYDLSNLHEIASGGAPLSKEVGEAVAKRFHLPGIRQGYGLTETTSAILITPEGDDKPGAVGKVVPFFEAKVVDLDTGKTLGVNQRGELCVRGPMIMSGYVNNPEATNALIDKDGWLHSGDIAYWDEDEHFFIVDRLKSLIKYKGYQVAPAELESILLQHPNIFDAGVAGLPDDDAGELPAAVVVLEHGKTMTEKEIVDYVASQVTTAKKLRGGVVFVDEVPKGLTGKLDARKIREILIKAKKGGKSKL
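Purified P. pyralis luciferase (10nM final) with 10uM D-luciferin and 10uM ATP (Km levels) in 50mM Tris acetate pH 7.5, 10mM Mg acetate, 0.01% Tween-20, 0.05% BSA; qHTS 6-point titration, ~60 µM downward; luminescence read.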
NPC1 prom act: NPC1 promoter activation. Huh7 NPC1 promoter luciferase reporter, 24 h. Potency, µM (highest dose often 9.22 µM), for inactives: at the top dose activation, hits mostly activators. actives 2.4% (n = 320,000). AID 485313; note: % of control where 0% means no effect; nearly all actives have a fitted effect of over 60% in size
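Stably transfected Huh7 (NPC1 promoter→luciferase), 1500 cells/well in Opti-MEM + 10% FBS, 2 h settle, then compound 24 h at 37 °C. Luminescence after 10 min with Amplite reagent.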
Rab9 promoter act: activates the Rab9 promoter; Huh7 Rab9 promoter-luciferase reporter, luminescence, 24 h; Potency, µM (top dose mostly 9.22 µM), for the others: at the top dose activation, negative = inhibition, most hits filed as activators; actives 2.8% (n = 320,000); note: % of control where 0% means no effect; nearly all actives have a fitted effect of over 60% in size
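Cell-based reporter: Huh7 stable for Rab9 promoter-driven luciferase, plated in reduced-serum medium with 10% FBS at 1500 cells/well, compound-treated 24 h at 37 °C, luminescence read after 10 min reagent.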
ELG1 genotoxic: induces genotoxicity in HEK293T cells with luciferase-tagged ELG1; actives 1.3% (n = 330,000); Potency, µM (top dose mostly 46 µM), without a hit: top-dose activity change, positive = activation, usual class: activators; AID 504466; HEK293T ELG1-luciferase reporter, luminescence, 16 h; note: % of control where 0% means no effect; nearly all actives have a fitted effect of over 60% in size
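16 hr compound incubation (37 °C, 5% CO2) of HEK293T cells carrying luciferase-tagged ELG1; luciferase then measured by ONE-Glo luminescence after 30 min at RT.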
ELG1 DNA repair: ELG1-dependent DNA repair inhibition; HEK293T ELG1-luciferase reporter, luminescence, 16 h; DNA damage induced by 5-fluorouridine; AID 504467; Potency, µM (series often up to 46.1 µM), inactives show top-dose activity change, negative = inhibition, hits mostly inhibitors; actives 2.3% (n = 330,000); note: % is set by controls: 0 for no effect and ±100 for the full control effect; nearly all actives have a fitted effect of over 55% in size
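In this reporter screen, reduction of luminescence relative to DMSO vehicle indicated activity. Compounds and 5-fluorouridine were added together to 2,000 cells per well, incubated for 16 hr at 37 °C, then developed with ONE-Glo.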
SMN2 splice up: SMN2 splice variant enhancement; HEK293 SMN2-luciferase splicing reporter, luminescence, 30-36 h; Potency, µM (titrated, usually from 46.1 µM), inactives show top-dose activity change, positive = activation, most hits filed as activators; actives 2.8% (n = 210,000); AID 1458; note: % of control where 0% means no effect; nearly all actives have a fitted effect of over 55% in size
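HEK293 cells carry an SMN2 minigene-luciferase reporter in which exon 7 inclusion puts luciferase in frame. Cells were seeded at 2000 cells/well, attached for 10-12 hours, then exposed to compounds for 30-36 hours at 37C before ONE-Glo luminescence.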
Numbers without * were called inactive; ? = inconclusive; . = no result given; [ ] = another dose, or the depositor's remark. Calls come from the whole dose curve; as a rule, active = well fitted curve in the direction sought with a large enough effect; inconclusive = small, poorly fitted or top-dose-only effect, or another doubt; inactive = no such curve, though single readings can be large; an effect the other way counts as inactive or inconclusive. Potency is the fitted concentration of half-maximal effect.

SMILES | FLuc modulator | NPC1 prom act | Rab9 promoter act | ELG1 genotoxic | ELG1 DNA repair | SMN2 splice up
CN(C(=O)COC(=O)c1ccc(Cl)s1)C1(C#N)CCCCC1 | 19µM* | -7% | 1% | 1% | 15% | .
COc1ccccc1CNC(=O)CN1C(=O)NC2(CCCc3ccccc32)C1=O (stereo not drawn) | 0% | -4% | 1% | 0% | 0% | .
O=[N+]([O-])c1ccc(/C=C/c2ccc3ccccc3n2)cc1 | 0.6µM* | ? | 0.56µM* | -9% | ? | 2.2µM*
O=C(O)C1CC=C(Cl)CC1C(=O)NC1CCCCC1 (stereo not drawn) | 4% | -6% | 6% | 1% | ? | .
COC(=O)c1c(N2C(=O)[C@H]3[C@@H](C2=O)[C@]2(C(=O)Nc4c(C)cccc42)N2CCC[C@@H]32)sc(C)c1C | -2% | -6% | 4% | 1% | 16µM* | 6%
CC(C)CN1CCC(=O)N(CCSc2ccccc2)CC1 | 24µM* | 1.6µM* | 1.6µM* | ? | ? | .
Cc1cc(NC(=O)OC2CCCCC2)ccc1[N+](=O)[O-] | 7.6µM* | 2.8µM* | 2.8µM* | 22% | ? | .
CCN(Cc1ccccc1)c1ccc(/C=N/N2CCOCC2)cc1 | ? | 17% | 12% | 13% | ? | -14%
COc1ccc(CNC(=O)CCC2N=C3c4ccccc4N=C(SCc4ccccc4F)N3C2=O)cc1 (stereo not drawn) | -8% | . | . | . | . | .
CC(C)Oc1ccc(C(=O)NC2CCCCC2)cc1 | 11µM* | 2.8µM* | 4µM* | 18µM* | ? | ?
CC(=O)N1CCc2nc3sc(C(=O)Nc4ccc(Cl)cc4F)c(N)c3c(C(F)(F)F)c2C1 | 4% | . | . | . | . | -13%
O=C(c1ccccc1)n1c(=S)nc2ccccn21 | 0.43µM* | 1µM* | 3.5µM* | 0.33µM* | ? | .
CC(C)COc1ccc(C(=O)N2CCCCC2CCN2CCOCC2)cc1 (stereo not drawn) | 1% | . | . | . | . | -9%
Cc1cc(C(=O)Cn2cnc3ccccc3c2=O)c(C)n1C1CC1 | -15% | ? | ? | 5.2µM* | ? | .
O=[N+]([O-])c1ccc(O)c(/C=N/Nc2ccccc2Cl)c1 | 4.8µM* | 1.4µM* | ? | ? | ? | 13µM*
O=C(NN1CCOCC1)c1cc(-c2cccs2)nc2ccccc12 | -18% | 5% | 0% | -4% | -11% | 17%
CCc1ccc(OCC(=O)NCc2nc(-c3cccc(C)c3)no2)c(Br)c1 | -11% | . | . | . | . | 0%
CCOC(=O)c1[nH]c(C)c(CCC(=O)N2CCN(c3cc(Cl)ccc3C)CC2)c1C | -10% | . | . | . | . | .
CCN(CC)S(=O)(=O)c1ccc(C(=O)Nc2ccc3c(c2)OCCO3)cc1 | ? | 9% | 5% | 2% | ? | -3%
COC(=O)c1c(C)[nH]c(C(C)=O)c1C | 8% | -1% | -1% | 0% | 9% | -24%
COc1ccc(C(=O)c2c[nH]c3ccccc23)cc1 | 3.4µM* | . | . | . | . | ?
COC(=O)c1sc(NC(=O)COc2ccccc2C)nc1C | ? | 11% | ? | ? | ? | 5%
CCCn1cnc2cc(NCc3cccs3)ccc21 | 19µM* | ? | ? | ? | ? | .
COc1ccc2c(c1)OC[C@H]1c3cc4c(cc3O[C@@H]21)OCO4 | . | . | . | . | . | -5%
c1ccc(-c2csc(-c3ccncc3)n2)cc1 | 15µM* | 18% | 24% | 19% | ? | 23%
SMILES | FLuc modulator | NPC1 prom act | Rab9 promoter act | ELG1 genotoxic | ELG1 DNA repair | SMN2 splice up
CCCCn1c(N)c(N(C)C(=O)c2ccccc2Oc2ccccc2)c(=O)[nH]c1=O | 1% | -2% | -3% | 1% | 14% | .
Cc1cc2oc(C(=O)Nc3ccc(S(=O)(=O)Nc4ncccn4)cc3)cc(=O)c2cc1C | -4% | . | . | . | . | 1%
COc1ccccc1N(C)S(=O)(=O)c1ccc(C(=O)Nc2ccc3nc(C)sc3c2)cc1 | -18% | -1% | 0% | -13% | 26µM* | -51%
COc1ccc(C(=O)/C=C/c2ccc(OC)c(O)c2)c(F)c1 | 11µM* | 5% | -8% | 16% | ? | -16%
O=C(Nc1nccs1)c1ccc(Br)c(S(=O)(=O)N2CCOCC2)c1 | -18% | 0% | -2% | -4% | 21µM* | -49%
CSc1cccc(NC(=O)c2cccc3cccnc23)c1 | 6.7µM* | ? | 26% | ? | ? | .
CC(NC(=O)CSc1n[nH]c(N)n1)c1ccccc1 (stereo not drawn) | 5% | -1% | -2% | 4% | 7% | .
COc1ccc(-c2nc3nc(C)cc(Nc4ccc(C(C)=O)cc4)n3n2)cc1 | ? | . | . | . | . | -2%
C=CCN1C(=O)c2ccc(C(=O)N(CC(C)C)c3c(N)n(CCCC)c(=O)[nH]c3=O)cc2C1=O | 5% | 0% | 0% | 0% | ? | .
COc1ccc(OCc2nc3ccc(S(=O)(=O)Nc4ccccc4Cl)cc3[nH]2)cc1 | -1% | -1% | 0% | -2% | -21% | -36%
CC1=C(C(=O)NCCc2ccc(Cl)cc2)C2(CCCCC2)OC1=O | 4% | . | . | . | . | .
CCOC(=O)c1ccc(NC(=O)c2ccccc2[N+](=O)[O-])cc1 | ? | 17% | 27% | 12% | ? | 18µM*
CCN(CC(O)CON=C1c2ccccc2-c2ccccc21)S(=O)(=O)c1ccc(C)cc1 (stereo not drawn) | 0% | -2% | 2% | -6% | -29% | -17%
CC1CCCN(C(=O)COc2ccc(NC(=O)c3cccs3)cc2)C1 (stereo not drawn) | 9.5µM* | 13% | 13% | -3% | 18% | -20%
O=C(/C=C/c1ccccc1)N1CCN(Cc2cc(=O)n3nc(-c4ccccc4)sc3n2)CC1 | 4% | . | . | . | . | .
CC1CCC(NC(=O)C2(C)Cc3ccccc3C(=O)N2Cc2ccc(F)cc2)CC1 (stereo not drawn) | -3% | . | . | . | . | -7%
O=C(CNC(=O)c1ccc2c(c1)OCCO2)N/N=C/c1ccc(O)cc1O | -14% | -2% | 2% | 1% | -10% | 7%
COc1cccc(C(=O)Nc2cccc(-c3cn4c(C)csc4n3)c2)c1OC | 7.6µM* | . | . | . | . | .
CCCn1c(-c2ccc[nH]c2=O)nc2ccccc21 | -2% | 1% | -20% | 0% | 1% | .
O=C(O)c1cccc(Nc2ncnc3ccccc23)c1 | 19µM* | 0% | 16% | 1% | 2% | 18%
Cc1ccc(CCNC(=O)c2ccc3c(c2)c(C)c(C)n3Cc2ccccc2)cc1 | -9% | . | . | . | . | .
O=C(Nc1ncc([N+](=O)[O-])s1)c1ccccc1Br | ? | 3.5µM* | ? | 8% | -1% | .

Screening results deposited in PubChem by National Center for Advancing Translational Sciences (NCATS).
